Screens from PubChem.
GPR151 activ: activates the human receptor GPR151. Q8TDV0. PathHunter beta-arrestin GPR151 cells, luminescence. activation, % at 11.2 µM. 650,000 compounds, 1% hits; in the data active = activation above about 4.9%
Target sequence (Q8TDV0 whole entry, looked up): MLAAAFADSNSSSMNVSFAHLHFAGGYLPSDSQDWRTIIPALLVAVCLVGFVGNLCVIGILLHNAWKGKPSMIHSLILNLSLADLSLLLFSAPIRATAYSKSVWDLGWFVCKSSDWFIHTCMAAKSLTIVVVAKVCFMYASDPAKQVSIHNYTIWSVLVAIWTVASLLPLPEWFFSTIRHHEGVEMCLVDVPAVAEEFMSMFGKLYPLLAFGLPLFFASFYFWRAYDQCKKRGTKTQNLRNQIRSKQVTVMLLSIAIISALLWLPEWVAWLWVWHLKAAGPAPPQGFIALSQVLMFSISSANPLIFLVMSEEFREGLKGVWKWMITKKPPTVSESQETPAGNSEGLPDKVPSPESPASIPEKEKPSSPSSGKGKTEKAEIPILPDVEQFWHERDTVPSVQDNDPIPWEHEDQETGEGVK
FBW7 activator: activators of human E3 ligase FBW7 | Q969H0 | AlphaScreen FBW7–phospho-cyclin E peptide binding, activator screen | normalized activity (activation), % at 26.1 µM | 650,000 compounds, 0.13% hits | AID 1259310; in the data active = normalized activity above about 1.9%;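 also: purified mutant Fbw7 with reduced substrate affinity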
MITF primary: blocks human microphthalmia-associated transcription factor. O75030. AlphaScreen MITF homodimerization, bead proximity signal. inhibition, % at 2.6 µM. 650,000 compounds, 0.91% hits; in the data active = inhibition above about 50%
TEAD-YAP inh: TEAD-YAP interaction inhibition. AID 1259422. HEK-TIYL cells, TEAD-Gal4/YAP UAS-luciferase luminescence. 640,000 compounds, 1.4% hits. inhibition, % at 9.12 µM; in the data active = inhibition above about 32%
MITF inh conf: human MITF inhibition, confirmation; shares compounds with MITF primary; AlphaScreen MITF homodimerization, biotin/His-MITF beads; inhibition, % at 2.6 µM; 4,700 compounds, 16% hits;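 active = inhibition above a cutoff derived from the DMSO control wells, cut at about 28% in these data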;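 also: inhibitors lower the bead chemiluminescence by keeping MITF from dimerizing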
AS interf DR: counter-screen: compounds optically interfering with AlphaScreen; shares compounds with MITF primary; AlphaScreen optical interference counterscreen, cell-free; IC50, µM; 480 compounds, 6% hits; AID 1259373; call rule not given here
AS interf ctr: optically interferes with AlphaScreen signal; 4,700 compounds, 7.6% hits; shares compounds with MITF primary; AID 1259376; inhibition, % at 2.6 µM; LysRS AlphaScreen counterscreen, signal interference, triplicate;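 active = inhibition above a cutoff derived from the DMSO control wells, cut at about 30% in these data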
A number is an active result; i = inactive; nt = no result shown. Most compounds without a hit are left out; they make up all but 3.5% or so of the library.

SMILES	GPR151 activ	FBW7 activator	MITF primary	TEAD-YAP inh	MITF inh conf	AS interf ctr	others
O=CN1CCN(C(=O)COc2ccc(Br)cc2Cl)CC1	i	i	70	i	i	i
COc1ccc(CN2CCN(Cc3ccccc3[N+](=O)[O-])CC2)cc1OCc1ccccc1	i	i	82	i	i	i
c1cnc2c(c1)ccc1cccnc12	i	i	111.1	35.1	115.2	100.6
COc1cc(CNC2CCCc3ccccc32)cc(OC)c1O (stereo not given)	i	i	57	i	i	i
O=C(CNCc1cccnc1)N(c1ccccc1)c1ccccc1	i	i	95	i	i	i
Cc1cc(NCc2nc3ccccc3[nH]2)nc(-c2ccccc2)n1	i	i	i	i	nt	nt
COc1cc(/C=N/N=C2\NC(=O)C(CC(=O)O)S2)ccc1OCC(=O)O (stereo not given)	i	i	i	i	nt	nt
CS(=O)(=O)Nc1ccc(C(=O)NCc2ccccn2)cc1	i	i	70	i	i	i
CC(C)(C)c1cc(Cl)ccc1OCCn1ccnc1	i	i	74	i	i	i
Oc1ccc(CNc2cccc(F)c2)c2cccnc12	i	i	62	55	98	100
CC(C)N(/C=C/C(=O)C(F)(F)F)C(C)C	i	i	i	i	nt	nt
COCCn1nnnc1C(c1ccc(C)cc1)N1CCN(c2ccccc2F)CC1 (stereo not given)	i	i	i	i	nt	nt
O=C(Nc1nc(CC(=O)N2CCc3ccccc3C2)cs1)C1CC1	i	i	59	i	i	i
CCSCCOC(=O)C1=C(C)NC2=C(C(=O)C(C(=O)OC)C(C)C2)C1c1cccc(OCc2ccccc2)c1 (stereo not given)	i	i	71	i	i	i
COc1ccc([C@H]2C(C#N)=C(N)OC3=C2C(=O)CC(C)(C)C3)c([N+](=O)[O-])c1OC	i	i	i	i	nt	nt
CC(NCCCN(C)C)C(=O)NCc1ccco1 (stereo not given)	i	i	57	i	i	i
CC1=C(C(=O)Nc2ccccc2)C(c2ccc(N(C)C)cc2)NC(=S)N1 (stereo not given)	i	i	i	i	nt	nt
CC(=O)Nc1ccc(N2C(=O)c3ccccc3C2(O)Cc2ccccc2)cc1 (stereo not given)	i	i	55	i	33	i	AS interf DR=i
CC(=O)c1ccc(NC(=O)CN2CC(=O)Oc3ccccc32)cc1	i	i	i	i	nt	nt
CCCCC/C=C/C=C1/C=CC(=O)[C@@H]1C/C=C\CCCC(=O)O	i	nt	i	nt	nt	nt
CN1C(=O)/C(=C2\SC(=Nc3ccc(F)cc3)NC2=O)c2cc(Br)ccc21	i	i	51	i	i	i
CCOC(=O)C(=O)Nc1nnc(-c2cccs2)s1	i	i	i	i	nt	nt
CC(=O)c1ccc(NCN2C(=O)C3CC=C(Cl)CC3C2=O)cc1 (stereo not given)	i	i	i	i	nt	nt
CC(C)(C)OC(=O)NCCN1CCS(=O)(=O)CC1	i	i	i	i	nt	nt
OCCN1CCN(Cc2cc(Br)cs2)CC1	i	i	73	i	i	i
SMILES	GPR151 activ	FBW7 activator	MITF primary	TEAD-YAP inh	MITF inh conf	AS interf ctr	others
COc1ccc(OC)c(CN2CCN(S(C)(=O)=O)CC2)c1	i	i	59.5	i	i	i
Cc1ccc2sc(-c3ccc(NS(C)(=O)=O)cc3)nc2c1	i	i	i	i	nt	nt
Fc1ccc(Nc2nc(-c3ccccc3F)nc3ccccc23)cc1Cl	i	i	i	i	nt	nt
COc1cccc(C(=O)Nc2ccc(O)c(C(=O)O)c2)c1	i	i	i	i	nt	nt
CCN1CCN(CCOCCOc2ccc(I)cc2)CC1	i	i	81.4	i	i	i
CCOc1cc(CN2CCN(Cc3ccc(SC)cc3)CC2)ccc1OC	i	i	54	i	i	i
COc1cc(C(=O)Nc2ccccc2-c2nnn(CC(N)=O)n2)cc(OC)c1OC	i	i	i	i	nt	nt
CSc1ccc(C(Nc2ccccn2)c2ccc3ccc(C)nc3c2O)cc1 (stereo not given)	i	i	i	i	nt	nt
O=C(COC(=O)CN1C(=O)c2ccccc2C1=O)Nc1ncc(C(F)(F)F)cc1Cl	i	i	i	i	nt	nt
COc1ccc(CN2CCN(Cc3ccco3)CC2)cc1Br	i	i	72	i	i	i
Cc1ccc(C(C)(C)C)c(OCCN2CCOCC2)c1	i	i	65	i	i	i
COc1ccc(-n2c(C)nc3cc(C(=O)NCCc4ccc(OC)c(OC)c4)ccc32)cc1	i	i	i	i	nt	nt
CCOc1ccccc1NC(=O)c1ccc2c(c1)C(=O)N(C)C2=O	i	i	i	i	nt	nt
O=C(Nc1cc(NC(=O)c2ccccc2)c(C(=O)O)cc1C(=O)O)c1ccccc1	i	i	i	i	nt	nt
CC1CCN(C(=O)c2cnn3c(C(F)(F)F)cc(-c4ccco4)nc23)CC1	i	i	i	i	nt	nt
CCOc1cc(/C=N/N=C2\NC(=O)C(CC(=O)O)S2)ccc1OCc1ccc(F)cc1 (stereo not given)	i	i	i	i	nt	nt
COc1cc(C(=O)Nc2nc3ccccc3n2C)cc(OC)c1OC	i	i	i	i	nt	nt
COc1ccc(CN2CCN(C3CCC(c4ccccc4)CC3)CC2)c(OC)c1 (stereo not given)	i	i	58.3	i	i	i
CC(=C/C(=O)O)/C=C/c1ccco1	i	i	68	i	i	i
CC1=CC(=C2C(=O)NC(=S)NC2=O)C=C(C(F)(F)F)N1CCN(C)C	i	i	i	i	nt	nt
CC(NC(=O)CCSCc1ccccc1F)c1ccccc1 (stereo not given)	i	i	58.8	i	i	i
O=C(Nc1cccc(-c2nc3ccccc3s2)c1)c1ccccc1[N+](=O)[O-]	i	i	i	i	nt	nt
CC(C)c1ccc(N2C(=O)NC(=O)/C(=C/c3ccc(O)cc3)C2=O)cc1	i	i	i	i	nt	nt
Cc1ccc(CN2CCc3nnc(C(C)NC(=O)C4CCOCC4)n3CC2)cc1 (stereo not given)	i	i	i	i	nt	nt
COc1ccc(CN2CCN(Cc3ccc(SC)cc3)CC2)c(OC)c1	i	i	69.6	i	i	i
SMILES	GPR151 activ	FBW7 activator	MITF primary	TEAD-YAP inh	MITF inh conf	AS interf ctr	others
C/C(CC(=O)Nc1ccccc1)=N\NC(=O)CC#N	i	i	57	i	61	35
COc1ccc(N=C2SC(C(=O)Nc3ccc(C(=O)O)cc3)CC(=O)N2CCc2ccc(OC)c(OC)c2)cc1 (stereo not given)	i	i	i	i	nt	nt
Cn1cccc1CN1CCN(Cc2ccc(F)cc2)CC1	i	i	65.2	i	i	i
CCOc1ccc(NC(=O)CSc2nc(O)cc(=O)n2-c2ccccc2)cc1	i	i	i	i	nt	nt
O=Cc1cc(Cl)ccc1OCCCN1CCN(Cc2ccccc2)CC1	i	i	57	i	i	i
COc1ccccc1N1CCN(C2CCN(Cc3cccc(F)c3)CC2)CC1	i	i	62	i	i	i
CN(C)C1(CNCC(=O)Nc2ccc(F)cc2)CCCCC1	i	i	80.2	i	i	i
